# ZTA DNA inh – counter-screen for EBNA-1 inhibitors: inhibitors of Epstein-Barr virus ZTA | P03206 | ZTA-DNA binding, fluorescence polarization | inhibition, % at 11 µM | 320,000 compounds, 0.15% hits | AID 2234; in the data active = inhibition above about 33%
# EBNA-1 inhibitor – blocks EBNA-1 binding to DNA. EBNA-1 DNA binding, fluorescence polarization. inhibition, % at 14.8 µM. 300,000 compounds, 0.34% hits. AID 1950; in the data active = inhibition above about 28%
# aDG glyco act – alpha-DG glycosylation activation; AID 624168; activation, % at 10 µM; 360,000 compounds, 0.22% hits; Pro5-aDG cells, alpha-DG glycosylation AlphaScreen (IIH6); 0% Pro5, 100% B10-LARGE cell signal;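 active = activation of at least 8% versus controls, or a plate z-score of at least 8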;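 also: Pro5 are CHO cells carrying HIG-tagged alpha-DG that lacks glycosylation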
# p47phox inh – blocks human p47phox regulatory protein of NADPH oxidases. P14598. p47phox/p22phox peptide binding, fluorescence polarization, 2 h. inhibition, % at 24.7 µM. 220,000 compounds, 0.53% hits;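 active = inhibition above about 30%, limit read from the data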;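 also: 0% = p47phox with labelled peptide and 100% = labelled peptide alone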
# Rev-erbA mod – modulators of human Rev-erb alpha DNA binding | 370,000 compounds, 0.79% hits | activity, % at 10 µM | AID 1259318 | Rev-erbα–FITC-DNA binding, fluorescence polarization, 90 min;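 active = activity above about 14%, limit read from the data; passing the limit was not always enough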;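 also: 0% = DMSO wells with 35 nM protein and 100% = DMSO wells with 750 nM protein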
# Target sequence (P20393 whole entry, looked up): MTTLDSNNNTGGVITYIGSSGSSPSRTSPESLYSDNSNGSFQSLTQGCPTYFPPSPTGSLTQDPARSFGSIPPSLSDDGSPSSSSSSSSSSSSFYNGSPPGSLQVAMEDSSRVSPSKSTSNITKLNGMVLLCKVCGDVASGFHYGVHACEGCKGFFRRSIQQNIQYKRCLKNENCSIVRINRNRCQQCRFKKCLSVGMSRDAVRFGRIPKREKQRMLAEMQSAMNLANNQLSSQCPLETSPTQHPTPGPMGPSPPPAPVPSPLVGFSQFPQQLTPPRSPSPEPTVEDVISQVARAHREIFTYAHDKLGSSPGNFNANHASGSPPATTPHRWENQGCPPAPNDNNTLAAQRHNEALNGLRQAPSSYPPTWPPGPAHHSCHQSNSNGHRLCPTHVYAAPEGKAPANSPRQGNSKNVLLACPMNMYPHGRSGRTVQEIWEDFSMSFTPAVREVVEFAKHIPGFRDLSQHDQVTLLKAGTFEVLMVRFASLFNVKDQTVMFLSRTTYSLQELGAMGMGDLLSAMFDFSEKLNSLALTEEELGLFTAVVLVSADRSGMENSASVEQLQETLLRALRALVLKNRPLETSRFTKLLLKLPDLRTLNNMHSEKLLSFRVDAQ
# PG9 binder – PG9 antibody binding by small molecule. TR-FRET gp120-PG9 antibody binding. 360,000 compounds, 0.43% hits. inhibition, % at 6.7 µM. AID 624416; in the data active = inhibition above about 8.5%
# EBNA-1 confirm – EBNA-1 (EBV) inhibition, confirmation; Recombinant EBNA-1 DBD, Cy5-DNA fluorescence polarization; 830 compounds, 35% hits; shares compounds with EBNA-1 inhibitor; inhibition, % at 14.8 µM;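 active = mean inhibition across replicates above a set limit taken from the earlier primary screen, cut at about 28% in these data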;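 also: plate controls were EBNA-1 protein with DMSO for no effect and wells lacking EBNA-1 for full effect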
# ZTA counter trip – counter-screen for EBNA-1 inhibitors: Epstein-Barr virus ZTA inhibitors, triplicate | inhibition, % at 11.1 µM | 830 tested, under 10 active | AID 2328 | Zta-ZRE DNA binding, Cy5 fluorescence polarization | shares compounds with EBNA-1 inhibitor;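 active = mean inhibition over triplicates above a set limit taken from the primary EBNA-1 screen, cut at about 37% in these data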;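 also: purified full length Zta protein with Cy5 labeled ZRE DNA probe; 0% = Zta with DMSO and 100% = wells lacking Zta protein; inhibitors lower polarization by freeing the labeled DNA probe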
# PG9 bind confirm – PG9 antibody binding, confirmed; shares compounds with PG9 binder; 1,500 compounds, 90% hits; inhibition, % at 6.7 µM; TR-FRET PG9 antibody binding, biochemical; in the data active = inhibition above about 9%
# PGV04 Ab binding – binds control antibody PGV04 in PG9 binder counter-screen. shares compounds with PG9 binder. TR-FRET PGV04 antibody-gp120 binding, biochemical. inhibition, % at 6.7 µM. 1,500 compounds, 95% hits; in the data active = inhibition above about 9.5%
# NR1D1 mod conf – confirmation of modulators of human Rev-erb alpha DNA binding. shares compounds with Rev-erbA mod. Rev-erb alpha FITC-DNA binding, fluorescence polarization, 90 min. activation, % at 25 µM. 3,000 compounds, 61% hits. AID 1259319;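 active = activation at or above a set limit, or at least 3 SD above the negative control mean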;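 also: 0% = 35 nM protein with DMSO and 100% = 750 nM protein high control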
# RORg counter – RORgamma DNA-binding activity, dose-response counter-screen. purified RORgamma protein-FITC-DNA binding, fluorescence polarization. shares compounds with Rev-erbA mod. AID 1259320. IC50, µM. 910 compounds, 8% hits;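 active = Compounds whose fitted half-maximal concentration for disrupting protein-DNA binding is below 10 micromolar; the record names Rev-erb in its text, so the target is in doubt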
# * hit, by the source's call; i = inactive; nt = not tested or not shown. A selection: hits, their analogues and other compounds. The true share with any hit is near 1.9%.
SMILES,ZTA DNA inh,EBNA-1 inhibitor,aDG glyco act,p47phox inh,Rev-erbA mod,PG9 binder,EBNA-1 confirm,ZTA counter trip,PG9 bind confirm,PGV04 Ab binding,NR1D1 mod conf,others
NS(=O)(=O)c1ccc(NC(=O)/C=C/c2cn(-c3ccccc3)nc2-c2cccc(Cl)c2)cc1,5,30*,0,-96,16,3,39*,9,nt,nt,nt,
Cc1ccc(-c2nn3c(C)nnc3s2)cc1NC(=O)c1ccc(-c2ccc(Cl)cc2Cl)o1,13,37*,0,-91,124*,1,2,-11,nt,nt,186*,RORg counter=i
O=[N+]([O-])c1cccc(OCCCN2CCC(C(O)(c3ccccc3)c3ccccc3)CC2)c1,nt,nt,nt,nt,9,nt,nt,nt,nt,nt,nt,
CCOc1ccc(-n2c(=O)c3sccc3n(CC(=O)Nc3cccc(OC)c3)c2=O)cc1,-5,52*,0,-10,31*,24*,31*,-3,26*,43*,27*,
COc1ccc2c(c1)CNC2CS(=O)(=O)NCC(C)C (stereo not given),nt,nt,nt,nt,0,nt,nt,nt,nt,nt,nt,
COc1ccc2c(c1)CCCN2C(=O)C1CCCN(S(=O)(=O)c2ccc(C)c(C)c2)C1 (stereo not given),nt,nt,nt,nt,-2,nt,nt,nt,nt,nt,nt,
Cc1ccc(-n2nc3ccc(NC(=O)c4ccco4)cc3n2)cc1,7,4,0,-7,2,0,nt,nt,nt,nt,nt,
Cc1ccc(-c2nnc(NCc3nc4ccccc4[nH]3)c3ccccc23)cc1S(=O)(=O)N(C)C,7,93*,0,-18,76*,11*,37*,2,21*,34*,53*,RORg counter=>40
S=c1nc[nH]c2c1[nH]c1ccc(Cl)cc12,12,43*,0,-15,-7,34*,22,0,15*,17*,nt,
O=C1c2[nH]nc(-c3ccccc3O)c2C(c2ccc(F)cc2)N1CC1CCCO1 (stereo not given),6,-2,0,-6,1,-1,nt,nt,nt,nt,nt,
CCn1c2ccccc2c2cc(NC(=O)COC(=O)c3ccccc3F)ccc21,6,37*,0,-9,25*,28*,25,-4,33*,56*,23*,
CN(C(=O)CCn1nnc(-c2cccs2)n1)C1CCCCC1,nt,nt,nt,nt,8,nt,nt,nt,nt,nt,nt,
C[C@@H]1[C@H](O)[C@@H](C)/C=C/C=C/C=C/C=C/C=C/C=C/C=C/[C@H](OC2O[C@H](C)[C@@H](O)[C@H](N)[C@@H]2O)C[C@@H]2O[C@](O)(C[C@@H](O)C[C@@H](O)[C@H](O)CC[C@@H](O)C[C@@H](O)CC(=O)O[C@H]1C)C[C@H](O)[C@H]2C(=O)O (stereo not given in full),nt,nt,nt,nt,-2,nt,nt,nt,nt,nt,nt,
Cn1c(NC(=O)c2cccc(Cn3cc(Cl)cn3)c2)nc2ccccc21,10,41*,0,-7,25*,51*,34*,-3,37*,53*,1,
COc1ccc(C(=O)Nc2nnc(Cc3cccs3)s2)cc1OC,12,30*,1,-17,46*,33*,52*,8,45*,75*,47*,RORg counter=>40
C=CCNC(=O)c1ccc(Cn2c(=S)[nH]c3cc4c(cc3c2=O)OCO4)cc1,4,33*,1,-15,58*,23*,0,0,16*,31*,64*,RORg counter=i
O=C(O)c1ccc(-c2nc(-c3ccccc3)cs2)cc1,-18,7,0,-2,2,2,nt,nt,nt,nt,nt,
COc1cccc2c(NCc3ccccc3)nc(-n3c(N)nc4ccccc43)nc12,nt,nt,nt,nt,-1,nt,nt,nt,nt,nt,nt,
Cc1csc(NC(=O)COc2ccc3c(C)cc(=O)oc3c2)n1,15,44*,0,-26,-8,15*,47*,10,21*,30*,nt,
COc1ccc(C2CCC3(CCC(=O)N3CCO)CC2)cc1 (stereo not given),nt,nt,nt,nt,4,nt,nt,nt,nt,nt,nt,
COC(=O)C1CN(C2CC2)CCS(=O)(=O)N1Cc1cn(Cc2ccc(C)cc2)nn1 (stereo not given),nt,nt,nt,nt,0,nt,nt,nt,nt,nt,nt,
Cc1cc(NC(=O)CSc2nc3ccccc3c(=O)n2Cc2ccc(F)cc2)no1,-2,57*,0,23,52*,42*,23,14,62*,65*,26*,
COc1ccc(CNC(=O)COc2ccc(S(=O)(=O)N3CCCCC3)cc2)cc1,-24,-11,0,nt,-1,-1,nt,nt,nt,nt,nt,
Cc1c(NC(=O)C2CCCN(S(=O)(=O)c3ccccc3[N+](=O)[O-])C2)c(=O)n(-c2ccccc2)n1C (stereo not given),nt,nt,nt,nt,-1,nt,nt,nt,nt,nt,nt,
CCOP(=O)(c1ccccc1)C(O)c1ccc([N+](=O)[O-])cc1 (stereo not given),8,4,0,nt,-1,0,nt,nt,nt,nt,nt,
SMILES,ZTA DNA inh,EBNA-1 inhibitor,aDG glyco act,p47phox inh,Rev-erbA mod,PG9 binder,EBNA-1 confirm,ZTA counter trip,PG9 bind confirm,PGV04 Ab binding,NR1D1 mod conf,others
C=CCn1c(SCC(=O)NC(=O)NCc2ccco2)nc2sc(C)c(C)c2c1=O,9,47*,0,-21,51*,23*,32*,2,28*,41*,41*,
CCC[C@H]1[C@@H](OC(=O)NCc2ccc(Cl)c(Cl)c2)CC[C@@]23CCCN2C(=O)CCC[C@@H]13,nt,nt,nt,nt,3,nt,nt,nt,nt,nt,nt,
CCc1ccccc1N(C)S(=O)(=O)c1ccc2[nH]cc(C(=O)N3CCc4ccccc43)c(=O)c2c1,4,28*,0,-67,45*,0,3,-1,nt,nt,27*,
CSCCCNC(=O)c1oc(=O)c2ccccc2c1-c1ccc(C)cc1,nt,nt,nt,nt,0,nt,nt,nt,nt,nt,nt,
Cc1ccc(OCC(=O)Nc2ccc(S(=O)(=O)Nc3ccccn3)cc2)cc1C,-1,43*,0,2,29*,50*,-1,11,41*,45*,22*,
O=C(CN1CCOCC1)Nc1nc(-c2ccccc2)cs1,-4,-10,0,nt,0,-1,nt,nt,nt,nt,nt,
O=C(N/C(=C\c1cccnc1)c1nc2ccccc2[nH]1)c1cccc(Br)c1,24,7,1,3,0,-4,nt,nt,nt,nt,nt,
CC[n+]1ccc(/C=C/c2c[nH]c3ccccc23)cc1,10,42*,0,nt,134*,-9,5,-1,nt,nt,131*,RORg counter=>40
O=C(CSc1ncnc2c1oc1ccccc12)Nc1cccc(F)c1,-10,34*,0,-12,343*,69*,54*,9,67*,87*,322*,RORg counter=i
COc1cc(CC(=O)Nc2sc3c(c2C(N)=O)CCCC3)cc(OC)c1OC,4,49*,1,nt,14,9.3*,23,17,17*,23*,nt,

# Source: PubChem (several laboratories)
